PubChem BioAssay AID1159580 (chemical genetic matrix, 2015)
Out of some 5,500 compounds screened, about 2,000 (36%) were called active. Roughly 18% stayed inconclusive and do not appear here. Cut-off read from the data, not from the text of the source: active = normalized growth mostly below about 0.91 (no sharp cut-off); inconclusive = no clear call, values can overlap the other calls; inactive = mostly above about 0.92. The list shows a part of the results.

Assay: chemical genetic growth profiling, strain panel (AID 1159580);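 note: tested at 20 µM; growth read once vehicle control cultures reached saturation at 30 °C; 1 = growth at the plate median or of vehicle wells; lower values mean less growth of the strain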
Conditions: growth OD

Measured: normalized growth

Cc1ccsc1/C=C/C1=NCCCN1C
inactive: S. cerevisiae deletion strains, locus YJR075W, strain HOC1, hits give low values 0.991 | S. cerevisiae deletion strains, locus YKL009W, strain mrt4, hits give low values 0.982 | S. cerevisiae deletion strains, locus YKL068W, hits give low values 0.967 | S. cerevisiae deletion strains, locus YKL085W, strain MDH1 (second series), hits give low values 0.979 | S. cerevisiae deletion strains, locus YKL085W, strain MDH1, hits give low values 0.979 | S. cerevisiae deletion strains, locus YKL160W, strain elf1, hits give low values 0.999 | S. cerevisiae deletion strains, locus YKL190W, strain CNB1, hits give low values 1.02 | S. cerevisiae deletion strains, locus YKR001C, strain vps1, hits give low values 0.944 | S. cerevisiae deletion strains, locus YKR026C, strain gcn3, hits give low values 0.994 | S. cerevisiae deletion strains, locus YKR091W, strain srl3, hits give low values 0.994 | S. cerevisiae deletion strains, locus YLL001W, strain dnm1, hits give low values 0.979 | S. cerevisiae deletion strains, locus YLL026W, hits give low values 0.99 | S. cerevisiae deletion strains, locus YLL041C, strain sdh2, hits give low values 0.988 | S. cerevisiae deletion strains, locus YLR027C, strain aat2, hits give low values 0.998 | S. cerevisiae deletion strains, locus YLR039C, strain RIC1, hits give low values 0.947 | S. cerevisiae deletion strains, locus YLR058C, strain SHM2, hits give low values 1.01 | S. cerevisiae deletion strains, locus YLR102C, strain apc9, hits give low values 0.984 | S. cerevisiae deletion strains, locus YLR113W, strain HOG1, hits give low values 0.963 | S. cerevisiae deletion strains, locus YLR221C, strain rsa3, hits give low values 0.983 | S. cerevisiae deletion strains, locus YLR258W, strain gsy2, hits give low values 0.988 | S. cerevisiae deletion strains, locus YLR262C, strain YPT6 (second series), hits give low values 0.97 | S. cerevisiae deletion strains, locus YLR262C, strain YPT6, hits give low values 0.946 | S. cerevisiae deletion strains, locus YLR268W, strain sec22, hits give low values 0.93 | S. cerevisiae deletion strains, locus YLR320W, strain mms22, hits give low values 0.991 | S. cerevisiae deletion strains, locus YLR330W, strain CHS5, hits give low values 1 | S. cerevisiae deletion strains, locus YLR342W, strain FKS1 (second series), hits give low values 1.08 | S. cerevisiae deletion strains, locus YLR342W, strain FKS1, hits give low values 1 | S. cerevisiae deletion strains, locus YLR357W, strain rsc2, hits give low values 0.967 | S. cerevisiae deletion strains, locus YLR370C, strain arc18, hits give low values 0.977 | S. cerevisiae deletion strains, locus YLR371W, strain rom2, hits give low values 0.973 | S. cerevisiae deletion strains, locus YLR384C, strain iki3, hits give low values 0.99 | S. cerevisiae deletion strains, locus YLR418C, strain cdc73, hits give low values 0.956 | S. cerevisiae deletion strains, locus YML016C, strain PPZ1, hits give low values 1.01 | S. cerevisiae deletion strains, locus YML032C, strain rad52, hits give low values 0.958 | S. cerevisiae deletion strains, locus YML120C, strain ndi1, hits give low values 0.991 | S. cerevisiae deletion strains, locus YML124C, strain tub3, hits give low values 0.991 | S. cerevisiae deletion strains, locus YMR058W, strain fet3, hits give low values 0.987 | S. cerevisiae deletion strains, locus YMR078C, strain ctf18, hits give low values 0.975 | S. cerevisiae deletion strains, locus YMR125W, strain sto1, hits give low values 0.994 | S. cerevisiae deletion strains, locus YMR129W, hits give low values 0.99 | S. cerevisiae deletion strains, locus YMR205C, strain PFK2, hits give low values 0.987 | S. cerevisiae deletion strains, locus YMR223W, strain ubp8, hits give low values 1.02 | S. cerevisiae deletion strains, locus YMR231W, strain pep5, hits give low values 0.987 | S. cerevisiae deletion strains, locus YMR263W, strain SAP30, hits give low values 0.994 | S. cerevisiae deletion strains, locus YMR307W, strain GAS1, hits give low values 1.07 | S. cerevisiae deletion strains, locus YNL067W, strain RPL9B, hits give low values 0.98 | S. cerevisiae deletion strains, locus YNL071W, strain lat1, hits give low values 0.988 | S. cerevisiae deletion strains, locus YNL128W, strain TEP1, hits give low values 1 | S. cerevisiae deletion strains, locus YNL153C, strain GIM3, hits give low values 1 | S. cerevisiae deletion strains, locus YNL183C, strain NPR1, hits give low values 0.952 | S. cerevisiae deletion strains, locus YNL209W, strain ssb2, hits give low values 0.984 | S. cerevisiae deletion strains, locus YNL233W, strain BNI4, hits give low values 1.01 | S. cerevisiae deletion strains, locus YNL248C, strain rpa49, hits give low values 0.997 | S. cerevisiae deletion strains, locus YNL250W, strain rad50, hits give low values 0.997 | S. cerevisiae deletion strains, locus YNL271C, strain bni1, hits give low values 0.976 | S. cerevisiae deletion strains, locus YNL298W, strain CLA4, hits give low values 0.974 | S. cerevisiae deletion strains, locus YNL307C, strain MCK1, hits give low values 0.976 | S. cerevisiae deletion strains, locus YNL322C, strain KRE1 (second series), hits give low values 0.987 | S. cerevisiae deletion strains, locus YNL322C, strain KRE1, hits give low values 1 | S. cerevisiae deletion strains, locus YNR049C, strain mso1, hits give low values 0.987 | S. cerevisiae deletion strains, locus YNR052C, strain pop2, hits give low values 0.976 | S. cerevisiae deletion strains, locus YOL006C, strain TOP1, hits give low values 0.921 | S. cerevisiae deletion strains, locus YOL012C, strain htz1 1.13 | S. cerevisiae deletion strains, locus YOL147C, strain pex11, hits give low values 0.992 | S. cerevisiae deletion strains, locus YOR001W, strain rrp6, hits give low values 1.01 | S. cerevisiae deletion strains, locus YOR061W, strain CKA2, hits give low values 1.01 | S. cerevisiae deletion strains, locus YOR069W, strain VPS5, hits give low values 1.01 | S. cerevisiae deletion strains, locus YOR070C, strain gyp1, hits give low values 0.983 | S. cerevisiae deletion strains, locus YOR080W, strain dia2, hits give low values 0.989 | S. cerevisiae deletion strains, locus YOR083W, strain WHI5, hits give low values 0.998 | S. cerevisiae deletion strains, locus YOR106W, strain vam3, hits give low values 0.994 | S. cerevisiae deletion strains, locus YOR136W, strain idh2, hits give low values 0.972 | S. cerevisiae deletion strains, locus YOR144C, strain elg1, hits give low values 0.977 | S. cerevisiae deletion strains, locus YOR184W, strain ser1, hits give low values 0.94 | S. cerevisiae deletion strains, locus YOR231W, strain MKK1, hits give low values 0.979 | S. cerevisiae deletion strains, locus YOR265W, strain rbl2, hits give low values 1.01 | S. cerevisiae deletion strains, locus YOR270C, strain vph1, hits give low values 1.01 | S. cerevisiae deletion strains, locus YOR290C, strain snf2, hits give low values 1 | S. cerevisiae deletion strains, locus YOR316C, strain cot1, hits give low values 0.956 | S. cerevisiae deletion strains, locus YPL051W, strain arl3, hits give low values 0.993 | S. cerevisiae deletion strains, locus YPL055C, strain LGE1, hits give low values 0.954 | S. cerevisiae deletion strains, locus YPL078C, strain atp4, hits give low values 0.992 | S. cerevisiae deletion strains, locus YPL106C, strain sse1, hits give low values 0.996 | S. cerevisiae deletion strains, locus YPL240C, strain hsp82, hits give low values 0.988 | S. cerevisiae deletion strains, locus YPL241C, strain CIN2, hits give low values 1.01 | S. cerevisiae deletion strains, locus YPL256C, strain CLN2, hits give low values 0.939 | S. cerevisiae deletion strains, locus YPR119W, strain clb2, hits give low values 0.981 | S. cerevisiae deletion strains, locus YPR141C, strain kar3, hits give low values 0.979 | S. cerevisiae deletion strains, locus YPR163C, strain tif3, hits give low values 0.983 | S. cerevisiae deletion strains, locus YPR167C, strain met16, hits give low values 0.97 | S. cerevisiae deletion strains, strain wtn01, hits give low values 0.949 | S. cerevisiae strains, strain wild type, hits give low values 1.01
